# Source: PubChem
# Tb PYK inh: inhibitors of Trypanosoma brucei pyruvate kinase | Potency, µM (series often up to 76.8 µM), for inactives: top-dose activity, negative = inhibition, actives largely listed as inhibitors | TbPYK enzyme, Kinase-Glo Plus ATP luminescence, 45 min | Q57TT1 | hit rate 0.12% among 410,000; note: potency is the fitted concentration of half-maximal effect; nearly all actives have a fitted effect of over 50% in size
#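 Readout: single end-point luminescence (Kinase-Glo Plus, 10 min). Reaction conditions were TbPYK/substrate plus 130 uM ADP, 45 min at RT, pH 7.2 TEA buffer. No-enzyme wells served as controls, and data were normalized before concentration-response fitting.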
# HCMV antiviral: blocks human cytomegalovirus replication | activity change, negative = inhibition, % at 57.5 µM | HFF cells, HCMV-luciferase reporter, 72 h; active compounds read low | hit rate 4.5% among 410,000; in the data active = activity change below about -60%; inconclusive = no clear call, values can overlap the other calls; inactive = above about -39%
#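 Compounds were evaluated in HFFs infected with an HCMV luciferase reporter virus (MOI 1 PFU/cell). Luciferase in lysates collected 72 h post infection served as the replication measure.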
# VACV mCherry inh: inhibitors of vaccinia virus infection (mCherry reporter signal). AID 720579. Vaccinia virus mCherry reporter infection, fluorescence. Potency, µM (top dose mostly 36.5 µM), for inactives: at the top dose activity change, negative = inhibition, hits mostly inhibitors. hit rate 0.63% among 310,000; calls by dose curve; tested in A549 cells; note: potency is the fitted concentration of half-maximal effect; nearly all actives have a fitted effect of over 35% in size
# LmPK inhibitor: inhibitors of Leishmania mexicana pyruvate kinase | Potency, µM (series often up to 57.5 µM), for inactives: top-dose activity change, negative = inhibition, actives largely listed as inhibitors | hit rate 0.37% among 290,000 | purified LmPK, Kinase-Glo ATP luminescence, 1 h | AID 1721; note: potency is the fitted concentration of half-maximal effect
# Target sequence (Q27686 whole entry, looked up): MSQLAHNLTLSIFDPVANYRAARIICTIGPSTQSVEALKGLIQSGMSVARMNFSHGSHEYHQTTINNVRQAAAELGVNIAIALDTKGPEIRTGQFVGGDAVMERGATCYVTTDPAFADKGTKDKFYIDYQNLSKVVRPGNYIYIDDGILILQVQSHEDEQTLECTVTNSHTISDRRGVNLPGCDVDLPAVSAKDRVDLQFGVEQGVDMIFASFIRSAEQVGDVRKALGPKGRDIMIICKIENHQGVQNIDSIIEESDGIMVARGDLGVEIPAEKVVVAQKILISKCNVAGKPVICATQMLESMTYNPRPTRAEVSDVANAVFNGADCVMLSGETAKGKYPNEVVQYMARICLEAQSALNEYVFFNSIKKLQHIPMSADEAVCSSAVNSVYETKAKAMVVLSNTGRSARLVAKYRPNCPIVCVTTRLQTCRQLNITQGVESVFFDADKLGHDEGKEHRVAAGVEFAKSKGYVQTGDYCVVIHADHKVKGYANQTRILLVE
#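 ATP generated from ADP (0.1 mM) and PEP (0.5 mM) by 0.1 nM LmPK over 1 h at room temperature (pH 7.2 imidazole buffer) was detected by coupled luciferase luminescence. Values were normalized to uninhibited and no-enzyme wells.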
# Vaccinia Venus: vaccinia inhibition (Venus reporter) | Vaccinia virus Venus reporter expression, fluorescence | Potency, µM (top dose mostly 36.5 µM), for inactives: top-dose activity change, negative = inhibition, hits mostly inhibitors | hit rate 0.46% among 330,000 | AID 720580; calls by dose curve; tested in A549 cells; note: potency is the fitted concentration of half-maximal effect; nearly all actives have a fitted effect of over 30% in size
# * marks the source's active call; other numbers are inactive results; i = inactive; u = inconclusive; x = no result given; [ ] = another dose, or the depositor's remark. Only some compounds are listed: those with a hit (about 5% of all), similar ones and a draw of the others. Unless noted, calls come from the whole dose curve; as a rule, active = well fitted curve in the direction sought with a large enough effect; inconclusive = small, poorly fitted or top-dose-only effect, or another doubt; inactive = no such curve, though single readings can be large; an effect the other way counts as inactive or inconclusive. % is set by controls: 0 for no effect and ±100 for the full control effect.
SMILES,Tb PYK inh,HCMV antiviral,VACV mCherry inh,LmPK inhibitor,Vaccinia Venus
COc1ccc(-c2nc(N)nc(N)n2)c(O)c1,2.0%,-11.4,-23.3%,x,u
COc1ccc(C(=O)NCCn2cc(SCC(=O)NCC3CCCO3)c3ccccc32)cc1OC (stereo unspecified),-5.1%,-22.9,i,8.3%,-15.8%
C#Cc1ccc([C@H]2C=C(C(=O)N3CCN(Cc4ccccc4)CC3)O[C@@H](OCc3ccc(CO)cc3)C2)cc1,-6.1%,-76.0*,-20.4%,3.7%,u
COc1ccc(S(=O)(=O)Nc2ccc(F)c(F)c2)cc1Cl,1.3%,13.3,u,1.5%,-15.1%
CC(=O)c1ccc2c3c(cc(C)c2c1)CCCC3,-1.5%,-66.2*,-24.7%,x,-6.3%
CC(NC(=O)OCc1ccccc1)C(=O)Oc1cc2oc(=O)cc(-c3ccccc3)c2cc1Cl (stereo unspecified),-1.0%,-93.8*,-13.6%,-1.0%,-4.5%
CCCCn1c(C23CC4CC(CC(C4)C2)C3)n[nH]c1=S,6.31µM*,11.8,i,-15.4%,-7.3%
CCOC(=O)C1CCN(C(=O)C2CCN(c3nn4c(=O)cc(C)nc4s3)CC2)CC1,-3.1%,23.3,-3.3%[7.34 µM],-7.3%,-1.1%[7.34 µM]
CCN(c1cccc(C)c1)S(=O)(=O)c1ccc(-c2cc(C)no2)s1,-2.9%,-65.4*,x,6.1%,x
COc1ccc(CCNc2ncnc3sc(C)cc23)cc1OC,-4.7%,-69.8*,u,4.3%,-17.2%
CCCCCCOc1ccc(CN2CCN(CC)CC2)cc1,-14.3%,-75.3*,-1.4%,-2.1%,-15.5%
CSc1ncc(C(=O)Nc2ccccc2Cl)c(C)n1,1.3%,u,-11.3%,-1.7%,-2.4%
COc1cccc(-c2cc(NC=O)c3ncc(-c4cccc(C(=O)NCCN(C)C)c4)n3c2)c1,-0.7%,-32.7,5.4%,x,-7.1%
CC(=O)c1ccc(N2CCN(C(=O)c3cc4c(C)nc5ccccc5c4o3)CC2)cc1,-2.0%,u,x,-4.3%,x
CCOC(=O)c1cnc2ccc(OCC)cc2c1NCc1ccccc1,7.2%,-72.9*,-13.9%,3.7%,-27.8%
Cc1ccc(CCNC(=O)c2cc(C)nc3c2c(C)nn3-c2ccc(C)cc2)cc1,2.1%,14.7,-8.2%,x,-12.6%
O=C(Nc1cc(C(F)(F)F)ccc1Cl)C1CCN(c2nnc(-n3cccc3)s2)CC1,-2.8%,-0.5,x,6.1%,-12.1%
CCCN(C)C1CN(Cc2cn(Cc3ccc(Cl)cc3)nn2)S(=O)(=O)C1 (stereo unspecified),2.9%,17.0,23.5%,x,5.8%
CCOC(=O)C1=C(CS(=O)(=O)c2cccc(C(F)(F)F)c2)NC(=O)NC1c1cccc(OC)c1 (stereo unspecified),5.4%,5.9,-11.0%,x,-9.6%
O=C(NCCc1c[nH]c2ccccc12)/C(=C/c1ccco1)NC(=O)c1ccco1,1.9%,7.8,i,-1.4%,8.5%
O=C(Nc1ccc(Br)c2ccccc12)c1ccc2ccccc2c1O,0.6%,-100.1*,u,3.0%,u
C[C@@H]1CN([C@H](C)CO)C(=O)Cc2cc(NC(=O)Nc3ccccc3)ccc2O[C@@H]1CN(C)Cc1ccc2c(c1)OCO2,6.4%,15.2,u,x,28.2µM*
CC(C(=O)NC1C=CS(=O)(=O)C1)N1C(=O)/C(=C/c2cccc(Cl)c2)SC1=S (stereo unspecified),2.2%,-65.0*,x,-3.6%,x
O=C(c1ccccc1Cl)N1N=C(c2ccc(Br)cc2)CC1c1nc2ccccc2[nH]1 (stereo unspecified),-10.4%,-10.1,u,8.8%,-27.2%
CCN(CC)c1ccc(S(=O)(=O)N2CCOCC2)cc1NC(=O)CN1CCc2ccccc2C1,3.4%,-69.5*,-2.4%,4.9%,-8.5%
SMILES,Tb PYK inh,HCMV antiviral,VACV mCherry inh,LmPK inhibitor,Vaccinia Venus
CCOC(=O)N1CCc2c(sc(NCc3ccc(N(C)C)cc3)c2C(=O)Nc2ccc(OC)cc2)C1,u,-65.4*,-3.5%,x,-9.3%
Cn1nnnc1Sc1ncnc2scc(-c3ccccc3)c12,-2.4%,-67.1*,u,4.9%,u
CCCCN(C)CC(O)Cn1cc(/C=C/C(=O)c2cccs2)c2ccccc21 (stereo unspecified),1.6%,x,u,-0.1%,u
Fc1ccccc1-c1nc(-c2ccccc2)no1,-11.8%,135.2,-11.0%,11.2µM*,-2.2%
CN1c2ccccc2C2(C)CCCC3=Cc4cc([N+](=O)[O-])cc([N+](=O)[O-])c4OC312 (stereo unspecified),2.0%,-60.2*,-3.2%,1.0%,-19.1%
Cc1cccc(S(=O)(=O)c2c(N)n(/N=C/c3ccccc3)c3nc4ccccc4nc23)c1,-5.2%,-30.2,x,1.7%,x
Cc1c(/C=N\NC(=O)c2ccc(F)cc2)cnn1C,-11.2%,-17.0,-17.7%,-2.0%,-7.7%
CCN(CC(=O)NCc1ccc(Cl)cc1)C(=O)CCC(=O)c1ccc(C)cc1,4.2%,-2.9,-6.5%,x,-25.0%
CC1CC(C)CN(C(=O)Cn2c(=O)n(CCCC(=O)NCc3ccco3)c(=O)c3sccc32)C1 (stereo unspecified),0.0%,-13.0,-9.6%,-0.1%,15.2%
Cc1cc(C)c2nc(NCc3ccccc3O)sc2c1,-1.4%,-64.9*,x,10.8%,x
Cc1ccc(NC2=CC(=O)C(=O)c3ccccc32)cc1,0.0%,-103.9*,x,-17.2%,x
CCN(CC)CCn1nc2c3c(cccc3c1=O)-c1ccccc1-2,3.2%,-98.9*,x,-3.6%,x
O=C(Oc1cccc(OC(=O)c2ccco2)c1)c1ccco1,2.5%,0.9,x,-2.0%,x
COc1ccc(/C=C2/Sc3ccc(C(=O)NCCN4CCCCCC4)cc3NC2=O)cc1,1.0%,-112.0*,x,-4.2%,x
Cc1cc(/C=C/c2cccc3sc(C)[n+](CCCCI)c23)ccc1N(CCCl)CCCl,x,x,54.0%,x,371.6%
COc1cccc(Cn2c(SCC(=O)N(C)c3ccccc3)nc3ccccc32)c1,5.7%,-60.2*,u,x,-26.6%
COc1cccc(Cn2c(=O)ccc3ccccc32)c1,-21.4%,-81.0*,x,-0.1%,x
CCOc1cc(C=O)c(Br)cc1OC1CCCC1,-1.4%,-62.0*,i,2.5%,-5.7%
CCc1cc(C(=O)OC)c(NC(=O)CN2CCN(C(=O)c3ccco3)CC2)s1,8.2%,19.9,i,-5.9%,-9.5%
COc1ccc(NS(=O)(=O)c2ccc(C)c(C(=O)N(C)Cc3ccc(C)cc3)c2)cc1,2.2%,u,u,x,-17.8%
COc1ccc(NC(=O)c2ccc(OC(=S)N(C)c3ccc(OC)cc3)cc2)cc1,1.6%,-10.5,x,-0.2%,x
Cc1ccc2nc(SCC(=O)NCc3ccc(F)cc3)[nH]c2c1,1.7%,-64.6*,x,0.6%,x
N#C/C(=N\Nc1ccc(Cl)cc1)C(=O)c1ccccc1,-0.7%,-98.8*,-23.8%,0.1%,u
Cc1ccc(C)n1-c1ccc(C(=O)NC2CCN(Cc3ccccc3)CC2)cc1,-11.3%,-61.7*,-13.8%,0.9%,-25.4%
